Experimental findings from PubChem BioAssay AID1159569 (Broad Institute, 2015) are described below.

Results with a measured potency or affinity are listed apart. Results filed as inconclusive are left out. The source made the active and inactive calls. No rule for the calls is given here.

The nature of the assay: HepG2 cell cytotoxicity, dose response, cytotoxicity control, plate reader, dry powder samples (AID 1159569).

Regarding `OC[C@H]1Nc2ccc(C#Cc3cccnc3)cc2[C@H]2NCC[C@H]21`, the compound was called inactive.
